Source: PubChem BioAssay (Tox21)
Records with an inconclusive call do not appear. A call without a number means that no potency is given here. The source made the active and inactive calls. The call rests on the fitted dose curve; in most records, active means well fitted cell-killing curve with a large enough effect in the repeat runs; inconclusive means weak or mixed curves, or effect the other way; inactive means flat fitted curve, though single readings scatter.

What was measured:
[1] = cAMP Responsive Elements (CRE) small molecule antagonists, cell-based qHTS assay: qHTS cell viability counter screen (AID 2060913); details: CRE-bla HEK293T viability, CellTiter-Glo luminescence, 5 h; series mostly up to 92.4 µM; further: nearly all actives have a fitted effect of over 40% in size
In short: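 Viability of NKH477-stimulated (0.25 uM final) CRE-bla HEK293T cells is measured by CellTiter-Glo luminescence following 3 hrs compound exposure at 37 C.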

[2] = cAMP Responsive Elements (CRE) small molecule agonists, cell-based qHTS assay: qHTS cell viability counter screen (AID 2060914); details: CRE-bla HEK293T viability, CellTiter-Glo luminescence, 5 h; series mostly up to 92.4 µM;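 further: viability read after 3 h of compound exposure; nearly all actives have a fitted effect of over 50% in size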
In short: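 HEK 293T CRE-bla; DMEM + 10% dialyzed FBS, 25 mM HEPES; 18 h pre-incubation; compound 3 h, 37 °C/5% CO2; CellTiter-Glo added after reporter read; luminescence after 30 min RT.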

Row | Compound | Potency [1] | Potency [2]
1 | COCCOC(=O)CC#N | inactive | inactive
2 | ON(Cc1ccccc1)Cc1ccccc1 | inactive | inactive
3 | CO/N=C(/C(=O)N[C@@H]1C(=O)N2C(C(=O)OCOC(=O)C(C)(C)C)=C(C)CS[C@H]12)c1csc(N)n1 | inactive | inactive
4 | COc1ccccc1N1CCN(CC(O)COc2cccc3ccccc23)CC1 (stereo unspecified) | inactive | inactive
5 | Cc1ccc(N=Nc2c(O)c(C(=O)O)cc3ccccc23)c(S(=O)(=O)O)c1 | inactive | inactive
6 | CNC(=O)c1c(I)c(NC(C)=O)c(I)c(C(=O)O)c1I | inactive | inactive
7 | C=CC(=O)OCCCCCCCC | inactive | inactive
8 | CCCc1ccccc1 | inactive | inactive
9 | CCCCCCCCCOCC1CO1 (stereo unspecified) | inactive | inactive
10 | N[C@H]1C(O)O[C@H](CO)[C@@H](O)[C@@H]1O (stereo partly specified) | inactive | inactive
11 | Cc1ccc(NC(=O)N(C)C)cc1NC(=O)N(C)C | inactive | inactive
12 | OC[C@H]1O[C@@H](O[C@H]2[C@H](O)[C@@H](O)[C@H](O)O[C@@H]2CO)[C@H](O)[C@@H](O)[C@H]1O | inactive | inactive
13 | CC(C)=CCCC(C)C=O (stereo unspecified) | inactive | inactive
